The source made the active and inactive calls. Rule for the calls: active = hit-call score of the fitted dose curve at least 0.9, where 1 is the maximum; inactive = score below 0.9.
What follows are molecules tested against Myc proto-oncogene protein (Homo sapiens) (UniProt P01106) (assay: ATG_Myc_CIS: Attagene CIS-FACTORIAL HepG2 Assay for human Myelocytomatosis (Myc) Proto-Oncogene Transcription Factor (AID 2282990)). Conditions: HepG2, Attagene cis-reporter transcription factor activity; actives raise or lower the signal.
Myc proto-oncogene protein (Homo sapiens), sequence (P01106 whole entry, looked up): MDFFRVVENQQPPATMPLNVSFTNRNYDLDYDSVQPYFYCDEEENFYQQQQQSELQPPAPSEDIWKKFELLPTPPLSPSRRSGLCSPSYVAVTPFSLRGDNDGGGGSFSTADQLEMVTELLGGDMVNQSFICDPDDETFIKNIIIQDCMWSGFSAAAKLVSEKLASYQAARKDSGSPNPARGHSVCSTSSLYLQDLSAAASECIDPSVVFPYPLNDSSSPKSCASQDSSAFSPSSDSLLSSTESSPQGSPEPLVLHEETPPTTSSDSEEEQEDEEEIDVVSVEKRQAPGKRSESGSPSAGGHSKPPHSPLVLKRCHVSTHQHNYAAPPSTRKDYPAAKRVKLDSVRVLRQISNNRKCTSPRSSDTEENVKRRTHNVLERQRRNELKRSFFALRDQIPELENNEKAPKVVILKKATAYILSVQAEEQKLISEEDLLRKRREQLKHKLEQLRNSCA
Procedure: ATG_CIS is a cell-based, multiplexed-readout assay that uses HepG2, a human liver cell line, with measurements taken at 24 hours after chemical dosing in a 24-well plate.ATG_Myc_CIS is one of 52 assay component(s) measured or calculated from the ATG_CIS assay. It is designed to make measurements of mRNA induction, a form of inducible reporter, as detected with fluorescence intensity signals by Reverse transcription polymerase chain reaction (RT-PCR) and Capillary electrophoresis technology.Data from the assay component ATG_Myc_CIS was analyzed into 1 assay endpoint. This assay endpoint, ATG_Myc_CIS, was analyzed with bidirectional fitting relative to DMSO as the negative control and baseline of activity. Using a type of inducible reporter, measures of mRNA for gain or loss-of-signal activity can be used to understand the reporter gene at the transcription factor-level as they relate to the gene MYC. Furthermore, this assay endpoint can be referred to as a primary readout, because this assay has produced multiple assay endpoints where this one serves a reporter gene function. To generalize the intended target to other relatable targets, this assay endpoint is annotated to the dna binding intended target family, where the subfamily is basic helix-loop-helix leucine zipper.
Human liver HepG2 cells are transiently transfected with multiple reporter transcription units (MRTUs) in 6-well plates using FuGene 6 reagent (Roche; 3 ml FuGene/1 mg DNA). The MRTU constructs are regulated by a cis-regulating element (promoter). […] A major difference between the CIS and TRANS system is that in CIS activities of endogenous TFs are measured, whereas the TRANS assay evaluates changes in activities of exogenous, chimeric NR-Gal4 proteins. […] At the end of 24 hour incubation, total RNA was isolated using TriZol reagent (Invitrogen). The isolated RNA is then reverse-transcribed using oligo(dT) primer and Mo-MLV reverse transcriptase (Invitrogen) with DNAse I (Ambion) treatment for 30 min. The one-tenth of the produced cDNA was amplified by PCR using Taq DNA polymerase (Invitrogen) and two reporter sequence-specific primers. The PCR products were fluorescently labeled by primer extension with 6-arboxyfluorescein (6-FAM) 5'-labeled reporter sequence-specific primer (2 min at 95 C, 20 s at 68 C and 10 min at 72 C) and these products were digested with 5U of HpaI (New England Biolabs) for 2h at 37 C. The fragments were purified using Qiaquick PCR columns (Qiagen), analyzed on an ABI 3130xL genetic analyzer (Applied Biosystems) with peak positions identified by using a set of X-rhodamine (ROX)-labeled MapMarker1000 molecular weight standards (BioVentures). The raw capillary electrophoresis data was processed using Attagraph software (Attagene).
`CCCOc1ccc(S(=O)(=O)N2CCN(CC)CC2)cc1-c1nc2c(CC)n(Cc3ccccn3)nc2c(=O)[nH]1` was tested, and the outcome was “inactive”. In the case of `CNC(C)=O`, the outcome is reported as “inactive”. With `Cc1nc(-c2ccccn2)ncc1C(=O)Nn1cc(C)c2cc(F)ccc21` the outcome was “inactive”. In the case of `Cc1nccn1-c1ccc(Sc2cccc(C3(C(N)=O)CCOCC3)c2)cc1`, the AC50 is reported as 2.85 µM (active). In the case of `CCCCCCCCCCCCCCO`, the AC50 is reported as 166 µM (active). `C=CN1CCCC1=O` was tested, and the outcome was “inactive”. With `CCCCCCCCCCCCCCCCOS(=O)(=O)O` the outcome was “inactive”. With `OCCNCCO` the outcome was “inactive”. `CC(C)c1nnc2ccc(-c3ocnc3-c3cc(F)ccc3F)cn12` was tested, and the outcome was “inactive”. `CCCCN1C(=O)[C@@H]([C@H](O)C2CCCCC2)NC(=O)C12CCN(Cc1ccc(Oc3ccc(C(=O)O)cc3)cc1)CC2` was tested, and the outcome was “inactive”. In the case of `O=C(O)c1cccc(C(=O)O)c1`, the outcome is reported as “inactive”. In the case of `c1ccc(C(O[C@@H]2CCCN(CCc3ccc4c(c3)OCO4)C2)c2ccccc2)cc1`, the outcome is reported as “inactive”. For `O=S1(=O)CCCO1`, the outcome was “inactive”. In the case of `c1ccc2cc3ccccc3cc2c1`, the outcome is reported as “inactive”. For `CCc1ccc(O)c(C(C)(C)C)c1`, the AC50 was 33.4 µM (active). In the case of `C[C@]12C=CC(=O)C=C1CC[C@H]1[C@@H]3C[C@@H](O)[C@](O)(C(=O)CO)[C@@]3(C)C[C@H](O)[C@@]12F`, the outcome is reported as “inactive”. For `COCc1nnc(-c2ccc[n+]([O-])c2)n1-c1c(Cl)c(Cl)cc2[nH]c(=O)c(=O)[nH]c12`, the outcome was “inactive”. With `OCCC(F)(F)C(F)(F)C(F)(F)C(F)(F)F` the outcome was “inactive”. For `NC(=O)N1c2ccccc2C=Cc2ccccc21`, the outcome was “inactive”. In the case of `O=C(O)c1ccc2c(c1)nc(C(=O)NC1CCN(C3CC3)CC1)n2Cc1cc(-c2ccc(Cl)s2)on1`, the outcome is reported as “inactive”. In the case of `CCOC(N)=O`, the outcome is reported as “inactive”. For `FC(F)=C(F)C(F)(F)C(F)(F)C(F)(F)C(F)(F)C(F)(F)C(F)(F)F`, the outcome was “inactive”. For `O=C(O)[C@H](O)[C@@H](O)C(=O)O`, the outcome was “inactive”. `OCc1c[nH]c2ccccc12` was tested, and the outcome was “inactive”. For `c1ccc2c(c1)-c1cccc3c1c-2cc1ccccc13`, the outcome was “inactive”. For `NC(=O)N(O)[C@@H]1COc2cc(OCc3ccccc3)ccc21`, the outcome was “inactive”. With `S=P(N1CC1)(N1CC1)N1CC1` the outcome was “inactive”. For `C[Si](C)(C)C(F)(F)C(F)(F)C(F)(F)F`, the outcome was “inactive”. For `Nc1ccn([C@@H]2O[C@H](CO)[C@@H](O)[C@@H]2O)c(=O)n1`, the outcome was “inactive”. For `CCCCOC(=O)c1ccccc1`, the outcome was “inactive”. In the case of `NNC(=O)c1ccncc1`, the outcome is reported as “inactive”. With `Cc1ccc(S(=O)(=O)NC(=O)NN2CCCCCC2)cc1` the outcome was “inactive”. With `C=CCc1cc(S(=O)(=O)c2ccc(O)c(CC=C)c2)ccc1O` the outcome was “inactive”. With `Cc1ncc([C@@H](CCCCCCc2ccc3c(n2)NCCC3)CC(=O)O)cn1` the outcome was “inactive”. With `CCn1nc(C)c2c1C(=O)NCC(c1ccc(O)cc1)=N2` the outcome was “inactive”. `CCCCCOC(C)=O` was tested, and the outcome was “inactive”. `CC(=O)c1ccccc1` was tested, and the outcome was “inactive”. For `FC(F)(F)C(F)(F)C(F)(F)C(F)(F)C(F)(F)C(F)(F)I`, the outcome was “inactive”. In the case of `CCc1cccc(CC)c1N`, the outcome is reported as “inactive”. In the case of `O=C(Cl)C(F)(F)C(F)(F)C(F)(F)C(=O)Cl`, the outcome is reported as “inactive”.
